Reference: paper PMC5540273 (PLoS ONE, 2017)

How the values were obtained:
Settings in all cases: concentration: 1 μM,replicates: in singlicate; n = 1
MLK1 = tested on: T1, MLK1
T1 construct: gene MAP3K9

MLK2 = tested on: MLK2
MLK3 = tested on: MLK3
MRCKA = tested on: MRCKA
MRCKB = tested on: T2, MRCKB
T2 construct: gene CDC42BPB

MST1R = tested on: MST1R
MST1 = tested on: T3, MST1
T3 construct: gene STK4

MST2 = tested on: T4, MST2
T4 construct: gene STK3

MST3 = tested on: T5, MST3
T5 construct: gene STK24

MST4 = tested on: MST4
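Also: KINOMEscan kinase panel screen.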

| SMILES | %Inh (MLK1) [%] | %Inh (MLK2) [%] | %Inh (MLK3) [%] | %Inh (MRCKA) [%] | %Inh (MRCKB) [%] | %Inh (MST1R) [%] | %Inh (MST1) [%] | %Inh (MST2) [%] | %Inh (MST3) [%] | %Inh (MST4) [%] |
| --- | --- | --- | --- | --- | --- | --- | --- | --- | --- | --- |
| CCn1c(-c2nonc2N)nc2c(C#CC(C)(C)O)nc(OCCN)cc21.Cl.Cl [GSK902056] | 0 | 0 | 0 | 3 | 0 | 43 | 0 | 0 | 0 | 0 |
| Nc1nc(Nc2ccccc2)cc(-c2ccc3c(N)n[nH]c3c2)n1 [GSK2225749] | 0 | 14 | 0 | 0 | 1 | 0 | 7 | 5 | 5 | 0 |
| Cl.Cl.Nc1nc(-c2ccc3c(N)n[nH]c3c2)cc(N2CCCC(NC(=O)c3ccccc3)C2)n1 (stereo not shown) [GSK2286775] | 0 | 0 | 0 | 2 | 0 | 35 | 0 | 8 | 12 | 2 |
| CN(C)CCOc1ccc(-c2cc(-c3c[nH]nc3-c3ccccn3)ccn2)cc1 [GW835314] | 14 | 6 | 19 | 0 | 0 | 0 | 25 | 0 | 6 | 24 |
| Cl.Cl.NC[C@H](Cc1ccc(C(F)(F)F)cc1)NC(=O)c1cc(Br)c(-c2ccnc3[nH]ccc23)s1 [GSK1487252] | 4 | 0 | 0 | 43 | 97.7 | 44 | 0 | 0 | 13 | 17 |
| CCN(CC)CCOc1ccc(Nc2ncc3cc(-c4c(Cl)cccc4Cl)c(=O)n(C)c3n2)cc1 [SB-601273] | 87 | 71 | 75 | 83 | 76 | 93 | 57 | 58 | 80 | 83 |
| CNC(=O)c1ccccc1Sc1ccc2c(/C=C/c3ccccn3)n[nH]c2c1 | 0 | 17 | 1 | 0 | 100 | 29 | 0 | 50 | 11 | 0 |
| C[C@@H]1CCN(C(=O)CC#N)C[C@@H]1N(C)c1ncnc2[nH]ccc12 | 0 | 0 | 3 | 0 | 0 | 0 | 3 | 0 | 100 | 0 |
| O=C(NCCCN1CCOC1=O)c1cnc(NCc2cc(Cl)ccc2Cl)nc1NC1CCCC1 | 8 | 4 | 23 | 4 | 18 | 26 | 27 | 35 | 14 | 0 |
| Cl.Cl.NC[C@H](CC1CCCCC1)NC(=O)c1cc(Br)c(-c2ccnc3[nH]ccc23)s1 [GSK1581427] | 0 | 0 | 0 | 86 | 99.4 | 11 | 0 | 0 | 0 | 10 |
| Cc1occc1-c1nc(N)c(OC[C@@H](N)Cc2c[nH]c3ccccc23)cc1-c1cc2c(C)n[nH]c2cn1 [GSK1660450] | 29 | 0 | 22 | 78 | 97.6 | 0 | 96.8 | 78 | 91.2 | 94.9 |
| Cc1cc(C(=O)Nc2ccc(Oc3ccc4nc(NC(=O)C5CC5)cn4n3)cc2)nn1-c1ccccc1 | 20 | 43 | 4 | 28 | 0 | 0 | 13 | 0 | 0 | 0 |
| C=CC(=O)Nc1cc2c(Nc3ccc(F)c(Cl)c3)ncnc2cc1OCCCN1CCOCC1 [GW781483] | 0 | 0 | 3 | 0 | 11 | 10 | 1 | 0 | 33 | 0 |
| CC(C)N1C(=O)Cc2cc(Nc3ncc(C(F)(F)F)c(NCc4cccc(S(C)(=O)=O)c4)n3)ccc21 | 99.7 | 90.2 | 98.8 | 0 | 0 | 0 | 0 | 35 | 23 | 0 |
| Cc1ccc2c(-c3ccncc3)c(-c3ccc(F)cc3)nn2c1.Cl [GW461484] | 10 | 0 | 0 | 5 | 0 | 38 | 5 | 7 | 2 | 0 |
| NC(=O)c1cc(-c2ccccc2)cc2c(C3CCNCC3)c[nH]c12 [GSK301362] | 9 | 12 | 0 | 18 | 13 | 40 | 43 | 86 | 0 | 0 |
| CN(C)CC(O)COc1ccc(Nc2nccc(-c3cnn4nc(N5CCOCC5)ccc34)n2)cc1 (stereo not shown) [GW767488] | 0 | 18 | 18 | 0 | 3 | 16 | 0 | 0 | 0 | 46 |
| Cl.Oc1cc(-c2nc(-c3ccccc3)[nH]c2-c2ccncc2)ccc1Cl [SB-386023] | 0 | 0 | 3 | 0 | 0 | 22 | 0 | 27 | 0 | 9 |
| O=C(NCCNc1ccnc(NCc2ccc(F)cc2)n1)c1cc2ccccc2s1 [GSK1379944] | 5 | 0 | 0 | 10 | 69 | 4 | 0 | 0 | 1 | 0 |
| Cc1ccc(-n2nc(C(C)(C)C)cc2NC(=O)Nc2ccc(OCCN3CCOCC3)c3ccccc23)cc1 [GW839464] | 6 | 22 | 1 | 8 | 49 | 0 | 0 | 33 | 11 | 0 |
| COc1ccc(C[C@@H](CN)NC(=O)c2cc(Br)c(-c3ccnc4[nH]ccc34)s2)cc1.Cl.Cl [GSK1389063] | 13 | 0 | 0 | 89 | 99.4 | 40 | 0 | 34 | 0 | 54 |
| CC(C)Nc1cc(-c2ccc3c(N)n[nH]c3c2)nc(N)n1 [GSK2221681] | 10 | 0 | 9 | 0 | 0 | 13 | 0 | 0 | 0 | 0 |
| Cc1n[nH]c2ccc(-c3cc(OC[C@@H](N)Cc4ccccc4)cnc3-c3ccoc3)cc12.O=C(O)C(F)(F)F.O=C(O)C(F)(F)F [GSK507358] | 0 | 0 | 0 | 28 | 15 | 33 | 2 | 33 | 17 | 65 |
| Cc1cc2cn[nH]c2cc1-c1cccc2c(N)c(C(N)=O)nnc12 | 18 | 0 | 30 | 24 | 0 | 11 | 90.2 | 88 | 11 | 69 |
| C[C@H]1Oc2cc(cnc2N)-c2c(nn(C)c2C#N)CN(C)C(=O)c2ccc(F)cc21 | 13 | 0 | 23 | 0 | 16 | 0 | 19 | 19 | 4 | 0 |
| CCN(CC)CCCCNc1ncc2cc(-c3c(Cl)cccc3Cl)c(NC(=O)NC(C)(C)C)nc2n1 | 0 | 40 | 4 | 0 | 0 | 10 | 40 | 31 | 74 | 86 |
| C[C@@H](Oc1cc(-c2cnn(C3CCNCC3)c2)cnc1N)c1c(Cl)ccc(F)c1Cl | 0 | 0 | 0 | 0 | 10 | – | 56 | 0 | – | 0 |
